Laboratory results as given in PubChem BioAssay (NCI).
About 79,000 compounds went through this panel and 15% of them were active in at least one assay; those are over-represented in the sample as a whole. Activity calls are given as the source filed them. Rule as the data show it: active = growth inhibition above about 70%; inactive = the rest.

What was measured:
[1] = NCI Yeast Anticancer Drug Screen. Data for the rad52 strain (AID 147);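 also: 0% = growth of vehicle-treated control cultures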; settings: S. cerevisiae rad52 mutant growth inhibition, hits give high values
Method in brief: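 Inhibition of yeast growth, referenced to vehicle controls, was the measured output for a strain with defective DNA damage repair.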

[2] = NCI Yeast Anticancer Drug Screen. Data for the wt1 strain (AID 149);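 also: 0% = growth of vehicle-treated wt1 cultures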; settings: S. cerevisiae wt1 strain (SPY 50644) growth inhibition, hits give high values
Method in brief: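 Each compound is tested on wt1 yeast and the loss of growth versus vehicle gives the inhibition value.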

[3] = NCI Yeast Anticancer Drug Screen. Data for the mgt1 strain (AID 153); settings: S. cerevisiae mgt1 mutant growth inhibition, hits give high values
Method in brief: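 In the mgt1 strain, test compounds were added and growth inhibition was determined relative to vehicle-treated controls.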

[4] = NCI Yeast Anticancer Drug Screen. Data for the rad50 strain (AID 155);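 also: 0% = growth of vehicle-only cultures of the same strain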; settings: S. cerevisiae rad50 strain growth inhibition, hits give high values
Method in brief: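 Vehicle-treated cultures provide the reference for the growth inhibition reported for compound-exposed, repair-deficient yeast.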

[5] = NCI Yeast Anticancer Drug Screen. Data for the mec2-1 strain (AID 157); settings: S. cerevisiae mec2-1 strain, hits give high values
Method in brief: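 Each compound was tested on mec2-1 yeast, a strain altered in DNA damage repair or cell cycle control. Growth inhibition is reported relative to vehicle.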

[6] = NCI Yeast Anticancer Drug Screen. Data for the rad14 strain (AID 159);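 also: 0% = growth of vehicle-treated control cultures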; settings: S. cerevisiae rad14 strain growth inhibition, hits give high values
Method in brief: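 Inhibition of growth is reported for a repair-deficient yeast mutant following compound treatment, calculated relative to cultures that received vehicle.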

[7] = NCI Yeast Anticancer Drug Screen. Data for the sgs1 mgt1 strain (AID 161);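 also: 0% = growth of cultures given vehicle only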; settings: S. cerevisiae sgs1 mgt1 strain, hits give high values
Method in brief: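 Genetically altered yeast, compound exposure, growth inhibition relative to vehicle.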

[8] = NCI Yeast Anticancer Drug Screen. Data for the CLN2oe strain (AID 163);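 also: 0% = growth of vehicle-only control cultures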; settings: S. cerevisiae CLN2oe strain, hits give high values
Method in brief: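 First, the altered yeast strain was treated with each compound; second, its growth was measured; finally, inhibition was derived by comparison with vehicle controls.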

[9] = NCI Yeast Anticancer Drug Screen. Data for the cln2 rad14 strain (AID 165);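 also: 0% = growth equal to vehicle treated cultures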; settings: S. cerevisiae cln2 rad14 strain, hits give high values
Method in brief: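 Test compounds were added to cln2 rad14 yeast cultures; inhibition of growth was then determined by comparison with vehicle treatment.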

[10] = NCI Yeast Anticancer Drug Screen. Data for the bub3 strain (AID 167); settings: S. cerevisiae bub3 mutant strain, hits give high values
Method in brief: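 Mutant yeast screening strain plus compound; vehicle-treated cultures serve as the 0% inhibition reference.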

[11] = NCI Yeast Anticancer Drug Screen. Data for the wt2 strain (AID 169); settings: S. cerevisiae wt2 strain growth inhibition, hits give high values
Method in brief: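 The panel's yeast strains carry defined changes in DNA repair or cell cycle genes. Each strain is grown with compound, and growth loss is scored relative to vehicle.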

[12] = NCI Yeast Anticancer Drug Screen. Data for the sgs1 strain (AID 173);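 also: 0% = growth of vehicle-only control cultures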; settings: S. cerevisiae sgs1 mutant, hits give high values
Method in brief: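 Vehicle-treated cultures served as reference for growth inhibition of a yeast strain altered in DNA damage repair or cell cycle control after compound exposure.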

[13] = NCI Yeast Anticancer Drug Screen. Data for the mlh1 rad18 strain (AID 175); settings: S. cerevisiae mlh1 rad18 strain growth inhibition, hits give high values
Method in brief: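 Inhibition values reflect reduced growth of mutant yeast versus vehicle-treated controls following compound exposure; the mutations affect DNA damage repair.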

[14] = NCI Yeast Anticancer Drug Screen. Data for the rad18 strain (AID 177); settings: S. cerevisiae rad18 mutant growth inhibition, hits give high values
Method in brief: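 Steps: expose repair-mutant yeast to compound; measure growth; express as inhibition relative to vehicle control.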

[15] = NCI Yeast Anticancer Drug Screen. Data for the mlh1 strain (AID 171);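 also: 0% = growth of vehicle-treated control cultures of the same strain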; settings: S. cerevisiae mlh1 strain growth inhibition, hits give high values
Method in brief: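 Inhibition values reflect reduced yeast growth in the presence of compound, referenced to vehicle controls, using a strain chosen for its alteration in DNA repair or cell cycle control.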

[16] = at 5.0 µM (retest, dose inferred, filed as 0.5)
[17] = at 50.0 µM (retest, dose inferred, filed as 5.0)

Measured: growth inhibition

CCCCNC1CCC2(SCCS2)c2[nH]c3ccccc3c21 (stereo unspecified)
active: [4]; at 50.0 µM 87.3% | [5]; at 50.0 µM 91.2% | [7]; at 50.0 µM 85.2% | [9]; at 50.0 µM 89.5% | [10]; at 50.0 µM 88.2% | [13]; at 50.0 µM 84.7%
inactive: [1]; at 1.2 µM 2% | [1]; at 3.7 µM 5% | [1]; at 11.0 µM 3% | [1]; at 33.0 µM 4% | [1]; at 100.0 µM 5% | [2]; at 1.2 µM 1% | [2]; at 3.7 µM 1% | [2]; at 11.0 µM 0% | [2]; at 33.0 µM 1% | [2]; at 100.0 µM 6% | [3]; at 1.2 µM 2% | [3]; at 3.7 µM -2% | [3]; at 11.0 µM 7% | [3]; at 33.0 µM -5% | [3]; at 100.0 µM 7% | [4]; at 1.2 µM 2% | [4]; at 3.7 µM 3% | [4]; [16] 9% | [4]; at 11.0 µM -7% | [4]; at 33.0 µM 3% | [4]; [17] 49% | [4]; at 100.0 µM 6% | [5]; at 1.2 µM 10% | [5]; at 3.7 µM -1% | [5]; [16] 4% | [5]; at 11.0 µM -2% | [5]; at 33.0 µM -4% | [5]; [17] -14% | [5]; at 100.0 µM 7% | [6]; at 1.2 µM 6% | [6]; at 3.7 µM 0% | [6]; at 11.0 µM 4% | [6]; at 33.0 µM 1% | [6]; at 100.0 µM 9% | [7]; [16] -5% | [7]; [17] 21% | [8]; at 1.2 µM 10% | [8]; at 3.7 µM -4% | [8]; at 11.0 µM 0% | [8]; at 33.0 µM -1% | [8]; at 100.0 µM 6% | [9]; [16] -7% | [9]; [17] 31% | [10]; at 1.2 µM -6% | [10]; at 3.7 µM 1% | [10]; [16] -16% | [10]; at 11.0 µM 6% | [10]; at 33.0 µM -1% | [10]; [17] 17% | [10]; at 100.0 µM 3% | [11]; at 1.2 µM 1% | [11]; at 3.7 µM 2% | [11]; at 11.0 µM 3% | [11]; at 33.0 µM 3% | [11]; at 100.0 µM 8% | [12]; at 1.2 µM 0% | [12]; at 3.7 µM -2% | [12]; at 11.0 µM -1% | [12]; at 33.0 µM -3% | [12]; at 100.0 µM 3% | [13]; [16] 1% | [13]; [17] 21% | [14]; at 1.2 µM 2% | [14]; at 3.7 µM -4% | [14]; at 11.0 µM -4% | [14]; at 33.0 µM -18% | [14]; at 100.0 µM 4%

CCCC(=O)Oc1c(C)cc([N+](=O)[O-])cc1[N+](=O)[O-]
active: [1]; at 11.0 µM 99% | [1]; at 33.0 µM 97% | [1]; at 100.0 µM 99% | [2]; at 11.0 µM 98% | [2]; at 33.0 µM 99% | [2]; at 100.0 µM 99% | [3]; at 33.0 µM 99% | [3]; at 100.0 µM 86% | [4]; at 11.0 µM 98% | [4]; at 33.0 µM 99% | [4]; [17] 99% | [4]; at 50.0 µM 99.4% | [4]; at 100.0 µM 99% | [5]; at 11.0 µM 99% | [5]; at 33.0 µM 99% | [5]; [17] 100% | [5]; at 50.0 µM 99.3% | [5]; at 100.0 µM 99% | [6]; at 11.0 µM 96% | [6]; at 33.0 µM 99% | [6]; at 100.0 µM 99% | [7]; [17] 99% | [7]; at 50.0 µM 99.4% | [8]; at 11.0 µM 94% | [8]; at 33.0 µM 99% | [8]; at 100.0 µM 99% | [9]; [17] 97% | [9]; at 50.0 µM 93.5% | [10]; at 11.0 µM 98% | [10]; at 33.0 µM 99% | [10]; [17] 99% | [10]; at 50.0 µM 99.5% | [10]; at 100.0 µM 99% | [11]; at 11.0 µM 98% | [11]; at 33.0 µM 99% | [11]; at 100.0 µM 99% | [15]; at 11.0 µM 99% | [15]; at 33.0 µM 99% | [15]; at 100.0 µM 99% | [12]; at 11.0 µM 99% | [12]; at 33.0 µM 99% | [12]; at 100.0 µM 99% | [13]; [17] 99% | [13]; at 50.0 µM 99.1% | [14]; at 11.0 µM 98% | [14]; at 33.0 µM 99% | [14]; at 100.0 µM 99%
inactive: [1]; at 1.2 µM 4% | [1]; at 3.7 µM 26% | [2]; at 1.2 µM 1% | [2]; at 3.7 µM 0% | [3]; at 1.2 µM 3% | [3]; at 3.7 µM 11% | [3]; at 11.0 µM 56% | [4]; at 1.2 µM 4% | [4]; at 3.7 µM 25% | [4]; [16] 14% | [5]; at 1.2 µM -1% | [5]; at 3.7 µM 21% | [5]; [16] 33% | [6]; at 1.2 µM 1% | [6]; at 3.7 µM 14% | [7]; [16] 39% | [8]; at 1.2 µM -11% | [8]; at 3.7 µM -2% | [9]; [16] -1% | [10]; at 1.2 µM 12% | [10]; at 3.7 µM 42% | [10]; [16] 40% | [11]; at 1.2 µM 2% | [11]; at 3.7 µM 4% | [15]; at 1.2 µM 2% | [15]; at 3.7 µM 12% | [12]; at 1.2 µM 5% | [12]; at 3.7 µM 27% | [13]; [16] 18% | [14]; at 1.2 µM 5% | [14]; at 3.7 µM 20%
